About 79,000 compounds went through this panel and 15% of them were active in at least one assay; those are over-represented in the sample as a whole. Activity calls are given as the source filed them. No stated cut-off is given here; in the data, active means growth inhibition above about 70%; inactive means the rest.
Legend:
[1] = NCI Yeast Anticancer Drug Screen. Data for the wt2 strain (AID 169);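 further: 0% = growth of vehicle-treated yeast cultures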; details: S. cerevisiae wt2 strain growth inhibition, hits give high values
In short: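 Genetically defined yeast strains from a DNA-repair/cell-cycle panel were used. Compound-exposed yeast growth was measured, and the inhibition was calculated relative to vehicle treatment.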

[2] = NCI Yeast Anticancer Drug Screen. Data for the mlh1 strain (AID 171);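 further: 0% = growth of vehicle-treated control cultures of the same strain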; details: S. cerevisiae mlh1 strain growth inhibition, hits give high values
In short: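 Here the genetically defined yeast mutant is grown with each compound, and the extent to which its growth falls below that of vehicle-exposed cells is reported.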

[3] = NCI Yeast Anticancer Drug Screen. Data for the sgs1 strain (AID 173);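 further: 0% = growth of vehicle-only control cultures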; details: S. cerevisiae sgs1 mutant, hits give high values
In short: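 Relative growth inhibition, referenced to vehicle, was determined in a yeast strain with a defined alteration affecting DNA damage repair or cell cycle control after compound exposure.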

[4] = NCI Yeast Anticancer Drug Screen. Data for the mlh1 rad18 strain (AID 175); details: S. cerevisiae mlh1 rad18 strain growth inhibition, hits give high values
In short: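 In this whole-cell yeast screen, a strain with altered DNA damage repair is challenged with compound, and its growth is measured against matched vehicle-treated controls.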

[5] = NCI Yeast Anticancer Drug Screen. Data for the rad18 strain (AID 177); details: S. cerevisiae rad18 mutant growth inhibition, hits give high values
In short: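 Screen uses a yeast strain with a defined lesion in DNA damage repair; compound effect is read as loss of growth compared to untreated vehicle cultures.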

[6] = NCI Yeast Anticancer Drug Screen. Data for the rad52 strain (AID 147);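 further: 0% = growth of vehicle-treated control cultures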; details: S. cerevisiae rad52 mutant growth inhibition, hits give high values
In short: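 Measured: yeast growth inhibition. System: strain with a defined DNA damage repair alteration. Reference: vehicle-treated control cultures.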

[7] = NCI Yeast Anticancer Drug Screen. Data for the wt1 strain (AID 149);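 further: 0% = growth of vehicle-treated wt1 cultures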; details: S. cerevisiae wt1 strain (SPY 50644) growth inhibition, hits give high values
In short: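 Measured: growth of wt1 yeast under compound versus vehicle treatment, reported as inhibition.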

[8] = NCI Yeast Anticancer Drug Screen. Data for the rad50EPP+ strain (AID 151);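 further: 0% = growth of vehicle-treated control cultures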; details: S. cerevisiae rad50 mutant strain, hits give high values
In short: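 One strain with a rad50 alteration (rad50EPP+) was compound-treated, its growth then compared to that of vehicle controls.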

[9] = NCI Yeast Anticancer Drug Screen. Data for the mgt1 strain (AID 153); details: S. cerevisiae mgt1 mutant growth inhibition, hits give high values
In short: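 After exposure of the mgt1 yeast mutant to compound, growth was measured and reported as inhibition compared with vehicle controls.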

[10] = NCI Yeast Anticancer Drug Screen. Data for the rad50 strain (AID 155);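 further: 0% = growth of vehicle-only cultures of the same strain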; details: S. cerevisiae rad50 strain growth inhibition, hits give high values
In short: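 Growth of the mutant yeast was measured after compound exposure and referenced to vehicle-treated cultures.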

[11] = NCI Yeast Anticancer Drug Screen. Data for the mec2-1 strain (AID 157); details: S. cerevisiae mec2-1 strain, hits give high values
In short: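 Test agents were screened against the mec2-1 yeast strain, with defined DNA repair or cell cycle alteration. Growth was scored as inhibition against vehicle-only controls.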

[12] = NCI Yeast Anticancer Drug Screen. Data for the sgs1 mgt1 strain (AID 161);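 further: 0% = growth of cultures given vehicle only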; details: S. cerevisiae sgs1 mgt1 strain, hits give high values
In short: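 Read-out: growth inhibition vs vehicle controls. Cells: mutant yeast strain deficient in DNA damage repair.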

[13] = NCI Yeast Anticancer Drug Screen. Data for the CLN2oe strain (AID 163);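 further: 0% = growth of vehicle-only control cultures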; details: S. cerevisiae CLN2oe strain, hits give high values
In short: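 Here, growth inhibition in a cell-cycle-altered yeast strain after compound exposure was quantified against vehicle control growth.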

[14] = NCI Yeast Anticancer Drug Screen. Data for the cln2 rad14 strain (AID 165);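 further: 0% = growth equal to vehicle treated cultures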; details: S. cerevisiae cln2 rad14 strain, hits give high values
In short: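 Growth of compound-exposed yeast (cln2 rad14 genotype) measured and expressed as inhibition relative to vehicle.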

[15] = NCI Yeast Anticancer Drug Screen. Data for the bub3 strain (AID 167); details: S. cerevisiae bub3 mutant strain, hits give high values
In short: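 Whole-cell yeast assay. The mutant strain was incubated with compounds, and growth inhibition was determined by comparison with vehicle-treated cells.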

[16] = at 5.0 µM (retest, dose inferred, filed as 0.5)
[17] = at 50.0 µM (retest, dose inferred, filed as 5.0)

Measured: growth inhibition

CCCN(CCC)CC(O)c1cc(-c2ccc(Cl)cc2)nc2c(C)c(Cl)ccc12 (stereo unspecified)
active: [1]; at 33.0 µM 97% | [1]; at 100.0 µM 96% | [2]; at 11.0 µM 99% | [2]; at 33.0 µM 98% | [2]; at 100.0 µM 95% | [3]; at 11.0 µM 98% | [3]; at 33.0 µM 97% | [3]; at 100.0 µM 95% | [4]; [17] 96% | [4]; at 50.0 µM 98.7% | [5]; at 11.0 µM 98% | [5]; at 33.0 µM 96% | [5]; at 100.0 µM 94%
inactive: [2]; at 1.2 µM -3% | [2]; at 3.7 µM -2% | [3]; at 1.2 µM -2% | [3]; at 3.7 µM 3% | [4]; [16] 27% | [5]; at 1.2 µM -4% | [5]; at 3.7 µM -5%

CC1(Cl)CC(O)C2(CC1Br)C1(C)OC1C1OC1(Br)C2(C)C (stereo unspecified)
inactive: [6]; at 1.2 µM 14% | [6]; at 3.7 µM 19% | [6]; at 11.0 µM 31% | [6]; at 33.0 µM 66% | [7]; at 1.2 µM 1% | [7]; at 3.7 µM -20% | [7]; at 11.0 µM -2% | [7]; at 33.0 µM 60% | [8]; at 1.2 µM -9% | [8]; at 3.7 µM -12% | [8]; at 11.0 µM -21% | [8]; at 33.0 µM 2% | [9]; at 1.2 µM -18% | [9]; at 3.7 µM -14% | [9]; at 11.0 µM -1% | [10]; at 1.2 µM -8% | [10]; at 3.7 µM -12% | [10]; [16] 12% | [10]; at 11.0 µM 1% | [10]; at 50.0 µM 62.6% | [11]; at 1.2 µM -29% | [11]; at 3.7 µM -21% | [11]; [16] 0% | [11]; at 11.0 µM -23% | [11]; at 33.0 µM 39% | [11]; [17] 53% | [11]; at 50.0 µM 59.2% | [12]; [16] 2% | [12]; at 50.0 µM 67.8% | [13]; at 1.2 µM 2% | [13]; at 3.7 µM 3% | [13]; at 11.0 µM 5% | [13]; at 33.0 µM 31% | [14]; [16] 33% | [14]; [17] 58% | [14]; at 50.0 µM 42.5% | [15]; at 1.2 µM -15% | [15]; at 3.7 µM 1% | [15]; [16] 29% | [15]; at 11.0 µM 1% | [15]; at 33.0 µM 35% | [1]; at 1.2 µM -10% | [1]; at 3.7 µM -5% | [1]; at 11.0 µM -1% | [1]; at 33.0 µM 62% | [2]; at 1.2 µM -19% | [2]; at 3.7 µM -22% | [2]; at 11.0 µM -18% | [2]; at 33.0 µM 66% | [3]; at 1.2 µM -25% | [3]; at 3.7 µM -33% | [3]; at 11.0 µM -17% | [4]; [16] -13% | [4]; at 50.0 µM 62.6% | [5]; at 1.2 µM -15% | [5]; at 3.7 µM -7% | [5]; at 11.0 µM 25%
active: [6]; at 100.0 µM 98% | [7]; at 100.0 µM 98% | [8]; at 100.0 µM 73% | [9]; at 33.0 µM 74% | [9]; at 100.0 µM 98% | [10]; at 33.0 µM 73% | [10]; [17] 79% | [10]; at 100.0 µM 97% | [11]; at 100.0 µM 98% | [12]; [17] 86% | [13]; at 100.0 µM 98% | [15]; [17] 89% | [15]; at 50.0 µM 73.5% | [15]; at 100.0 µM 98% | [1]; at 100.0 µM 98% | [2]; at 100.0 µM 97% | [3]; at 33.0 µM 78% | [3]; at 100.0 µM 98% | [4]; [17] 80% | [5]; at 33.0 µM 76% | [5]; at 100.0 µM 98%

CCC(=O)Oc1c(Cl)cc(Cl)c2ccccc12
inactive: [6]; at 1.2 µM -2% | [6]; at 3.7 µM -2% | [6]; at 11.0 µM -1% | [6]; at 33.0 µM 4% | [6]; at 100.0 µM 54% | [7]; at 1.2 µM -4% | [7]; at 3.7 µM -4% | [7]; at 11.0 µM -4% | [7]; at 33.0 µM -6% | [7]; at 100.0 µM 13% | [8]; at 1.2 µM -2% | [8]; at 3.7 µM 4% | [8]; at 11.0 µM 10% | [8]; at 33.0 µM 15% | [8]; at 100.0 µM 49% | [9]; at 1.2 µM -8% | [9]; at 3.7 µM -10% | [9]; at 11.0 µM -2% | [9]; at 33.0 µM 3% | [9]; at 100.0 µM 28% | [10]; at 1.2 µM -5% | [10]; at 3.7 µM -4% | [10]; [16] 8% | [10]; at 11.0 µM -1% | [10]; at 33.0 µM 5% | [10]; [17] -53% | [10]; at 50.0 µM 20.1% | [10]; at 100.0 µM 35% | [11]; at 1.2 µM -2% | [11]; at 3.7 µM -2% | [11]; [16] -9% | [11]; at 11.0 µM -2% | [11]; at 33.0 µM 0% | [11]; [17] -1% | [11]; at 50.0 µM -8.5% | [11]; at 100.0 µM 32% | [12]; [16] -9% | [12]; [17] 49% | [12]; at 50.0 µM 32% | [13]; at 1.2 µM -5% | [13]; at 3.7 µM -2% | [13]; at 11.0 µM -7% | [13]; at 33.0 µM -6% | [13]; at 100.0 µM 22% | [14]; [16] -16% | [14]; [17] 18% | [14]; at 50.0 µM 15.2% | [15]; at 1.2 µM -4% | [15]; at 3.7 µM -6% | [15]; [16] 2% | [15]; at 11.0 µM -9% | [15]; at 33.0 µM -12% | [15]; [17] -5% | [15]; at 50.0 µM 12.1% | [15]; at 100.0 µM 3% | [1]; at 1.2 µM -4% | [1]; at 3.7 µM -5% | [1]; at 11.0 µM -5% | [1]; at 33.0 µM -5% | [1]; at 100.0 µM 20% | [2]; at 1.2 µM -2% | [2]; at 3.7 µM -2% | [2]; at 11.0 µM 0% | [2]; at 33.0 µM 10% | [2]; at 100.0 µM 38% | [3]; at 1.2 µM -4% | [3]; at 3.7 µM -3% | [3]; at 11.0 µM 2% | [3]; at 33.0 µM 9% | [3]; at 100.0 µM 43% | [4]; [16] -10% | [4]; at 50.0 µM 10.9% | [5]; at 1.2 µM -3% | [5]; at 3.7 µM 1% | [5]; at 11.0 µM 1% | [5]; at 33.0 µM 5%
active: [4]; [17] 77% | [5]; at 100.0 µM 73%

Source: PubChem BioAssay (NCI)
